These results are taken from ChEMBL document CHEMBL4513216, “Probing the Open Global Health Chemical Diversity Library for Multistage-Active Starting Points for Next-Generation Antimalarials” (ACS Infect Dis, 2020).

The campaign covered roughly 69,000 compounds. About 8,600 (12%) showed an effect of 50% or more. This is one part of a sample in which strong results are shown more often than they occur.

The assay deals with Plasmodium berghei. Nature of the assay: Screen against P. berghei liver stage (PbLuc), transformed with Luciferase, at 10uM. Particulars: tested at 10 uM. It counts as functional, HepG2.
Take `O=c1[nH]c2cn(-c3ccccc3)c(=O)n2[nH]1`: the INHIBITION turned out to be 14.2%.

`CN(CC1COc2ccccc2O1)C(=O)c1ccc(-c2cn[nH]c2)nc1` (stereo not drawn): the INHIBITION is given as 2.18%. With `OC(COCc1ccccc1)CN1CCC(Cn2cccn2)CC1` (stereo not drawn) the figure was 43.5%; with `Cc1nc(N)cc(C2(C)CCCNC2)n1` (stereo not drawn), 32.8%; with `COc1cc(C)ccc1OCCC(=O)N1CCCC(n2cncn2)C1` (stereo not drawn), -16%. With `CCC(=O)N1CCCC(c2ncc3c(n2)CCN(C)C3)C1` (stereo not drawn) the figure was 10%.

In the case of `N#Cc1cccc(CN2CC[C@@H]3[C@@H]2CC(=O)N3Cc2cccnc2)c1`, the INHIBITION was 22.7%. As for `CC(C)C1=NOC2(CCN(S(C)(=O)=O)CC2)C1`, the INHIBITION was found to be -35.4%.

For `CCCN1CCC(NC(=O)c2csc(C)c2-c2ccc(C)cc2)CC1`, the INHIBITION stood at 1.56%. In the case of `O=C(CC1[C@H]2CN(c3ncccn3)C[C@@H]12)Nc1cccnc1` (stereo partly drawn) it was 13.7%.

For the molecule `O=C(CCN1CCOC1=O)Nc1cnn(-c2ccccc2Cl)c1`, the INHIBITION was determined as 13.3%. In the case of `CCn1cc(NC(=O)NCC(C)N(C)C2CC2)cn1` (stereo not drawn) it was -62.8%. With `CNC(=O)CN(C)C(=O)Cc1csc(C(C)C)n1` the figure was 12.3%; with `c1ccc(C(Cn2cnnc2)N2CCOCC2)nc1` (stereo not drawn), 70.4%; with `Cn1nccc1CN1CCOC(c2cccc(Nc3ccccn3)n2)C1` (stereo not drawn), 78.6%.

Take `CSc1ccc(C2SCC(=O)Nc3c2c(=O)[nH]n3C2CCOCC2)cc1` (stereo not drawn): the INHIBITION was determined as 52.1%.

Turning to `c1cncc(CN2CCCn3nnc(CN4CCCCC4)c3C2)c1`, the INHIBITION was 16.8%. In the case of `CNC(=O)N1CCC2(CC1)CN(C)Cc1cc(F)ccc12` it was 39.3%. With `Cc1nc(Nc2ncc(C)s2)cc(C2CCCN2S(C)(=O)=O)n1` (stereo not drawn) the figure was 50.8%; with `O=C(c1ccc(Cl)cc1)N1CCC(N2CCCNC2=O)CC1`, 40.8%.

As for `Cc1nc(C)n(CC2CCCN(CC(=O)Nc3ccncc3)C2)n1` (stereo not drawn), the INHIBITION amounted to -0.15%. In the case of `COc1cccc(N2CCN(CC(O)c3cc(C)ccc3C)CC2)c1` (stereo not drawn) it was 67.9%; in that of `Cc1cnc(CN(C)C2CCN(Cc3cnc(C)s3)C2)o1` (stereo not drawn), 23.1%; in that of `CCOc1ccnc(N2CCCN(c3nc(C4CC4)ns3)CC2)n1`, -75.5%. In the case of `COc1cc(C)c(CN2CCc3nc4ccsc4c(=O)n3CC2)cc1C` it was 89.3%; in that of `CN1CCCC1CNC(=O)CCCOc1cccc(Br)c1` (stereo not drawn), 9.383%; in that of `COc1cccc(S(=O)(=O)N2CCn3cnc(COCC4CC4)c3C2)c1`, 15.9%. With `O=C(CN1CCCS1(=O)=O)Nc1ccc(OC2CCCC2)cc1` the figure was -5.94%; with `Cc1nn(C)c(C)c1C1CCCN1CC(=O)Nc1ccc(Cl)cn1` (stereo not drawn), -48.4%. For the molecule `O=S(=O)(c1ccccc1F)N1CCC(Oc2cccnn2)CC1`, the INHIBITION is 43.3%. In the case of `c1nc2c(c(C3CC3)n1)CCN(Cc1ccc3c(c1)OCO3)CC2` it was 21.8%; in that of `O=C(Cc1ccccc1)N1CCOC(c2nc(-c3ncccn3)no2)C1` (stereo not drawn), -20.2%. `CC(C)CNC(=O)[C@H]1CCS(=O)(=O)[C@@H]2CN(Cc3ccc(F)cc3)C[C@H]12`: the INHIBITION is -0.371%. With `Cc1c(C(=O)NC2=NCCS2)cnn1-c1ccc(Br)cc1` the figure was -156%. Regarding `COc1ccc(CN(C)C(=O)CSc2nnc(N)s2)c(OC)c1OC`, the INHIBITION was found to be 18.9%. On to `Cc1nc(C(C)C)sc1C(=O)N1CCN(C2CCSCC2)CC1`, for which the INHIBITION is listed as -21.3%. In the case of `CN1CC2(CCN(Cc3cccc(C#N)c3)CC2)CC1=O` it was 43.1%; in that of `COc1ccc(CC(=O)NCCCc2nnc3nc(C)cc(C)n23)cc1`, 52.7%. With `O=C(N[C@@H]1CCC[C@@H](N2CCOCC2)[C@@H]1O)c1cc2ccccc2[nH]1` the figure was -3.31%; with `CCn1nnc2c1C(COCCN(C)C)CN(S(=O)(=O)CC)C2` (stereo not drawn), 52.6%. In the case of `NC(c1ccc(Cl)cc1)c1cccs1` (stereo not drawn) it was 22.5%.

As for `COCC(=O)NCc1cc(=O)n2c(n1)CN(Cc1ccoc1)CCC2`, the INHIBITION is reported as 36.9%. In the case of `CC(C(=O)N(C)Cc1noc(C2CCC2)n1)N1CCc2ccccc2C1` (stereo not drawn) it was 25.8%; in that of `COc1cccc(C(C(=O)O)N(C)Cc2ccc(C)o2)c1` (stereo not drawn), 46.7%; in that of `Cn1cc(-c2nc(CN3CCOC(Cn4cncn4)C3)cs2)cn1` (stereo not drawn), 26.5%. With `COc1ccc(C2Nc3ccccc3C3=NCCCN32)cc1OC` (stereo not drawn) the figure was 54%; with `COc1ccc(CCNC(=O)C2CCC(Cn3cnnn3)CC2)cc1` (stereo not drawn), 22.9%. Regarding `CCc1nn(C)c(Cl)c1CN1C[C@@H](NC(=O)N(C)C)[C@H](C(C)C)C1`, the INHIBITION stood at 59.7%.

Regarding `Cn1cnc2c1CCN(Cc1nc(-c3ccco3)no1)C2`, the INHIBITION is recorded as 45.1%. `CS(=O)(=O)N1CC2(CCN(Cc3ccccn3)C2)Cc2ccccc21` (stereo not drawn): the INHIBITION is recorded as 14.3%.

Turning to `O=C(CC1CC1)NCc1cn2c(n1)CN(Cc1nccs1)CC2`, the INHIBITION is listed as 33.4%. With `Cc1nn(C)c(=O)c2nn(-c3ccc(Cl)cc3)c(C)c12` the figure was 28.5%; with `COc1ccccc1NCc1cscn1`, 27.5%.

As for `CC(C)(C)n1nnnc1CN(CCc1ccccc1)Cc1ccccc1`, the INHIBITION is on record as 65.7%. With `COCCN(Cc1cnn(C)c1)CC1CCOC1` (stereo not drawn) the figure was 19.8%; with `CCS(=O)(=O)c1ccc2c(c1)N1CCS(=O)(=O)N=C1O2`, 20.1%; with `CC(=O)c1cn(CCC(=O)N[C@@H](CC(C)C)C(=O)O)c2ccccc12`, 11.9%. Consider `Fc1ccc(CN2CCC3(CC2)CN(c2ccccn2)CCO3)cc1`, for which the INHIBITION is listed as 79.1%. With `CN(C)CCN1CCOCC2(C1)CN(Cc1ccco1)CCO2` (stereo not drawn) the figure was 26.7%; with `Cc1ccccc1CC1(C(=O)O)CCCN(c2ncccn2)C1` (stereo not drawn), 8.64%.

As to `O=C1NCCN1C1CCCN(Cc2nnc(-c3ccc(F)cc3)o2)C1` (stereo not drawn), the INHIBITION was 20.1%.

As for `COc1cccc(-c2nc(CNCCn3cccn3)cs2)c1`, the INHIBITION was 31.8%. On to `CC(C)Oc1ncccc1CNC(=O)N1CCCC1c1ccsc1` (stereo not drawn), for which the INHIBITION amounted to 31.2%.
